Experimental findings from PubChem BioAssay (EPA / NIEHS) are described below.

Inconclusive results are not listed. Calls of active or inactive are those of the source. How the source made its calls: active means hit-call score of the fitted dose curve at least 0.9, where 1 is the maximum; inconclusive means response in the unintended direction; inactive means score below 0.9.

Estrogen receptor (Homo sapiens), sequence (P03372 whole entry, looked up, the tested form may be a part): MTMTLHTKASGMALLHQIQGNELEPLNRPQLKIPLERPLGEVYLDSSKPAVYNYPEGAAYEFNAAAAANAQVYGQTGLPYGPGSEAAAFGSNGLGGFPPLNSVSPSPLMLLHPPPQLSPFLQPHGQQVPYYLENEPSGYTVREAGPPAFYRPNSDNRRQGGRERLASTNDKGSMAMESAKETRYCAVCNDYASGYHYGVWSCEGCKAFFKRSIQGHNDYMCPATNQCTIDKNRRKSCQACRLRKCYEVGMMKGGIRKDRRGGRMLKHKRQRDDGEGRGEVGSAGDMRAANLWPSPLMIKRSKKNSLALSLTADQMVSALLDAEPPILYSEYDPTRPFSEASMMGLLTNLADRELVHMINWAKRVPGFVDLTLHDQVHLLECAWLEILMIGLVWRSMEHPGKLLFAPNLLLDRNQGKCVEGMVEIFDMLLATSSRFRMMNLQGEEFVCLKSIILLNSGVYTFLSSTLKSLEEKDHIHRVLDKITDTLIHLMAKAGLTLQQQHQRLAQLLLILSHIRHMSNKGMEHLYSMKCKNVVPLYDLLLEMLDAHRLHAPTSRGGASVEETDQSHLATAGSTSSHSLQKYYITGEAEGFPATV

This test has as its target Estrogen receptor (Homo sapiens) (UniProt P03372). Put plainly: OT_ER_ERaERa_0480: Odyssey Thera (OT) 8-hour HEK293T Protein-Complementation Assay for Estrogen Receptor-alpha/-alpha Homodimer (AID 2283351).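 Further: rise in fluorescence from reassembled reporter fragments on ERα LBD homodimer in nucleus or whole cell.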 The protocol: OT_ER_ERaERa_0480 is a cell-based assay that uses HEK293T, a human kidney cell line, with measurements taken at 8 hours after chemical dosing in a 384-well plate.OT_ER_ERaERa_0480 is one of one assay component(s) measured or calculated from the OT_ER_ERaERa_0480 assay. It is designed to make measurements of protein fragment complementation, a form of binding reporter, as detected with fluorescence intensity signals by Protein-fragment Complementation technology.Data from the assay component OT_ER_ERaERa_0480 was analyzed into 1 assay endpoint. This assay endpoint, OT_ER_ERaERa_0480, was analyzed in the positive analysis fitting direction relative to DMSO as the negative control and baseline of activity. Using a type of binding reporter, measures of receptor for gain-of-signal activity can be used to understand the binding at the pathway-level as they relate to the gene ESR1. Furthermore, this assay endpoint can be referred to as a primary readout, because the performed assay has only produced 1 assay endpoint. To generalize the intended target to other relatable targets, this assay endpoint is annotated to the nuclear receptor intended target family, where the subfamily is steroidal.
Protein-fragment complementation assay, or PCA, is a method for the identification and quantification of protein-protein interactions. In the PCA, the proteins of interest ("bait" and "prey") are each covalently linked to fragments of a third protein (e.g. DHFR, which acts as a "reporter"). Interaction between the bait and the prey proteins brings the fragments of the reporter protein in close proximity to allow them to form a functional reporter protein whose activity can be measured. The OT ER alpha / ER alpha assay is a homodimer PCA of the ligand binding domain (amino acids 310-547) of human ER alpha stably expressed in HEK293T cells. […] Fluorescent signal in the basal state of the assay is very low and is primarily punctuate and cytoplasmic. Modulation of this assay is quantified as an increase in mean fluorescence intensity in the nucleus (for agonists) or in the nucleus and cytoplasm (antagonists) relative to vehicle controls, and can be quantified on a high content imaging device or a laser scanning cytometer. The latter instrument is favored for this assay because of the rapid mode of data acquisition, the ability to acquire data from the entire cell population in a well (as opposed to a fraction of the well on the high content devices) and the larger dynamic range typically achieved with this instrument. To assess sensitivity of the ER alpha/ER alpha LBD assay to ligand, cells were treated with the ER agonist 17 beta-estradiol (E2) in 10-point concentration- response format for 8 hours and monitored response on a laser scanning plate cytometer (Acumen eX3; TTP Lab Tech).
Take `CC(C)OC(=O)Nc1cccc(Cl)c1`: the outcome was inactive.

Regarding `CNC(=O)Oc1cccc(N=CN(C)C)c1`, the result was inactive. On to `COc1nn(CSP(=S)(OC)OC)c(=O)s1`, for which the compound was classed as inactive. Then `O=S1OCC2C(CO1)C1(Cl)C(Cl)=C(Cl)C2(Cl)C1(Cl)Cl` (stereo not drawn), with “inactive”. Then `CCC(C)(NC(=O)c1cc(Cl)c(C)c(Cl)c1)C(=O)CCl` (stereo not drawn), with “inactive”. Then `O=[N+]([O-])/N=C1\NCCN1Cc1ccc(Cl)nc1`, with “inactive”; and `CC(C)(C)C(O)/C(=C\c1ccc(Cl)cc1Cl)n1cncn1` (stereo not drawn), with “inactive”; and `Cc1[nH]c(=O)n(C(C)(C)C)c(=O)c1Cl`, with “inactive”.

Take `CCC(C)Nc1c([N+](=O)[O-])cc(C(C)(C)C)cc1[N+](=O)[O-]` (stereo not drawn): the call was inactive. Then `CCOCN(C(=O)CCl)c1c(C)cccc1CC`, with “inactive”; and `CC[C@H](C)[C@H]1O[C@]2(C=C[C@@H]1C)C[C@@H]1C[C@@H](C/C=C(\C)[C@@H](O[C@H]3C[C@H](OC)[C@@H](O[C@H]4C[C@H](OC)[C@@H](O)[C@H](C)O4)[C@H](C)O3)[C@@H](C)/C=C/C=C3\CO[C@@H]4[C@H](O)C(C)=C[C@@H](C(=O)O1)[C@]34O)O2` (tested in a mixture with another compound), with “inactive”; and `Clc1ccccc1-c1nnc(-c2ccccc2Cl)nn1`, with “inactive”. Then `CN1CSC(=S)N(C)C1`, with “inactive”; and `CCCN(CCC)c1c([N+](=O)[O-])cc(C(F)(F)F)cc1[N+](=O)[O-]`, with “inactive”. Then `COP(=S)(OC)Oc1ccc(SC)c(C)c1`, with “inactive”; and `O=C1c2ccccc2C(=O)N1SC(Cl)(Cl)Cl`, with “inactive”. As for `O=[N+]([O-])c1c(Cl)c(Cl)c(Cl)c(Cl)c1Cl`, the compound was classed as inactive. With `O=C(Nc1ccccc1)Nc1cnns1`, the result was inactive.

On to `CC1(c2ccc(Oc3ccccc3)cc2)OC(=O)N(Nc2ccccc2)C1=O` (stereo not drawn), for which the result was inactive. For `COP(=O)(OC)OC=C(Cl)Cl`, the outcome was inactive. Then `OCCOc1ccccc1`, with “inactive”; and `COP(=S)(OC)Oc1ccc([N+](=O)[O-])cc1`, with “inactive”; and `CCc1ccc(C(=O)NN(C(=O)c2cc(C)cc(C)c2)C(C)(C)C)cc1`, with “inactive”. Then `N#Cc1c(Cl)c(Cl)c(Cl)c(C#N)c1Cl`, with “inactive”; and `CNC(=O)Oc1ccccc1OC(C)C`, with “inactive”; and `C#CCN1C(=O)COc2cc(F)c(N3C(=O)C4=C(CCCC4)C3=O)cc21`, with “inactive”. Then `CC(C)N(C(=O)COc1nnc(C(F)(F)F)s1)c1ccc(F)cc1`, with “inactive”. On to `CCOC1Oc2ccc(OS(C)(=O)=O)cc2C1(C)C` (stereo not drawn), for which the result was inactive. Then `CNC(=O)/C=C(\C)OP(=O)(OC)OC`, with “inactive”; and `N#CN`, with “inactive”; and `CCN(CC)C(=O)SCc1ccc(Cl)cc1`, with “inactive”.

Turning to `CNC(=O)CSP(=S)(OC)OC`, the outcome was inactive. As for `O=C(NC(=O)c1c(F)cccc1F)Nc1ccc(OC(F)(F)C(F)OC(F)(F)F)c(Cl)c1` (stereo not drawn), the call was inactive.
